Experimental data: PubChem BioAssay (Tox21)
A number with no mark means an inactive call. Results filed as inconclusive are left out. Where a call stands in place of a potency, no number is given. The source made the active and inactive calls. Unless noted, calls come from the whole dose curve.

Assays:
[1] = target: Gonadotropin-releasing hormone receptor (Homo sapiens) (UniProt P30968); test: Human gonadotropin-releasing hormone receptor (GnRHR) small molecule agonists, calcium flux assay in GnRHR-HEK293 cells (AID 1920063); note: nearly all actives have a fitted effect of over 35% in size
Chain of Gonadotropin-releasing hormone receptor (Homo sapiens) (P30968 whole entry, looked up): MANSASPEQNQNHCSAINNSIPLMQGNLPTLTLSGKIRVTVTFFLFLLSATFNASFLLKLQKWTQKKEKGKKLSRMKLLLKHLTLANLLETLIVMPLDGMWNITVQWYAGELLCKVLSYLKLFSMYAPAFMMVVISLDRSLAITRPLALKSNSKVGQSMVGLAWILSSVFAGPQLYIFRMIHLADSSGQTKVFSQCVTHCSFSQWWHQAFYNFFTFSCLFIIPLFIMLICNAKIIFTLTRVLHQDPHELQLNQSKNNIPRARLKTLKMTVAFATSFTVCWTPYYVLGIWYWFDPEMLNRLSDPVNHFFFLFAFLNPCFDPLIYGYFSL
How it was run: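 Tox21-format agonist screen using human GnRHR-expressing HEK293 cells and a fluorescent calcium dye; kinetic 3-min fluorescence reading after compound addition, 15-point concentration series run in triplicate.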

[2] = target: KiSS-1 receptor (Homo sapiens) (UniProt Q969F8); test: Human kisspeptin (KISS1R) small molecule agonists, calcium flux assay in KISS1R-HEK293 cells (AID 1920064; active = well fitted activation curve with a large enough effect in the repeat runs)
Chain of KiSS-1 receptor (Homo sapiens) (Q969F8 whole entry, looked up): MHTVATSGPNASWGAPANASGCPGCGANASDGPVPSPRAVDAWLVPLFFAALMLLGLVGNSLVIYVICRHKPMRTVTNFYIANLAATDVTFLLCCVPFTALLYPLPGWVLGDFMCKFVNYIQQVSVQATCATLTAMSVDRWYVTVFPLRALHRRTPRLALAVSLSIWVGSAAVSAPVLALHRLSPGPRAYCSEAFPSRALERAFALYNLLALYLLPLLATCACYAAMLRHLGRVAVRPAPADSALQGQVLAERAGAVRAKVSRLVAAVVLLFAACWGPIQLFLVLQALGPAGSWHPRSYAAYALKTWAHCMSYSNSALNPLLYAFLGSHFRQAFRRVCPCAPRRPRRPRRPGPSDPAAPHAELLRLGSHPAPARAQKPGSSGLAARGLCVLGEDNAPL
How it was run: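 Intracellular calcium mobilization in KISS1R-HEK293 cells was recorded by fluorescence (Ex/Em 480/540) for 3 min following compound addition to cells pre-loaded 1 h with calcium dye.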

[3] = G protein-coupled receptor (GPCR) small molecule agonists, calcium flux assay: HEK293 wild type cell line counter screen (AID 1920065)
How it was run: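 In this agonist-mode screen, ATP is the positive control and DMSO the vehicle. Cells grow 18 h before a 1 h dye incubation at 37 C; signal is taken at Ex/Em 480/540 over 3 min.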

[4] = p53 small molecule agonists, cell-based qHTS assay with human liver microsomes (AID 1963577);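 note: p53 response element beta-lactamase reporter cells with liver microsomes plus NADPH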
How it was run: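 In this qHTS, p53 response-element beta-lactamase cells receive test compound together with a microsome/NADPH activating system (0.5 mg/mL final each) and are incubated 16 h at 37 C before LiveBLAzer fluorescence detection.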

[5] = p53 small molecule agonists, cell-based qHTS assay with rat liver microsomes (AID 1963578)
How it was run: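 Agonist mode in p53RE-bla reporter cells, with compounds co-incubated 16 h at 37 C alongside 0.5 mg/mL rat liver microsomes and 0.5 mg/mL NADPH (final), followed by a 2 h LiveBLAzer detection step.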

[6] = p53 small molecule agonists, cell-based qHTS assay with human liver microsomes: qHTS cell viability counter screen (AID 1963579); note: nearly all actives have a fitted effect of over 45% in size
How it was run: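 Metabolically activated exposure: compounds, human liver microsomes and NADPH (0.5 mg/mL final apiece) were added to p53RE-bla cells seeded 5 h earlier, left 16 h at 37 C, and then assessed for viability by CellTiter-Glo luminescence.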

[7] = p53 small molecule agonists, cell-based qHTS assay with rat liver microsomes: qHTS cell viability counter screen (AID 1963580); note: nearly all actives have a fitted effect of over 45% in size
How it was run: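 HCT-116 p53RE-bla, 4,000 cells/well, 5 h pre-incubation; cpd + rat liver microsomes 0.5 mg/mL + NADPH 0.5 mg/mL (final); 16 h, 37 C; CellTiter-Glo, 30 min RT; luminescence.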

[8] = p53 small molecule agonists, cell-based qHTS assay: qHTS cell viability counter screen (AID 1963581); note: nearly all actives have a fitted effect of over 45% in size
How it was run: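 Compounds are pinned onto HCT-116 p53RE-bla cells and left 16 h at 37 C. Following the reporter FRET read, ATP is quantified by CellTiter-Glo luminescence after 30 min at room temperature.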

[9] = p53 small molecule agonists, cell-based qHTS assay (AID 1963582; active = well fitted activation curve with a large enough effect in the signal ratio in the repeat runs, not every such curve was filed as active; the % refers to the signal ratio)
How it was run: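 Agonist activity was scored from beta-lactamase FRET fluorescence in p53RE-bla cells treated 16 h at 37 C with compounds in DMSO, substrate incubation being 2 h at room temperature.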

[10] = target: 5-hydroxytryptamine receptor 2A (Homo sapiens) (UniProt P28223); test: 5-hydroxytryptamine receptor 2A (HTR2A) small molecule antagonists, cell-based qHTS assay (AID 1963586); note: nearly all actives have a fitted effect of over 45% in size
Chain of 5-hydroxytryptamine receptor 2A (Homo sapiens) (P28223 whole entry, looked up): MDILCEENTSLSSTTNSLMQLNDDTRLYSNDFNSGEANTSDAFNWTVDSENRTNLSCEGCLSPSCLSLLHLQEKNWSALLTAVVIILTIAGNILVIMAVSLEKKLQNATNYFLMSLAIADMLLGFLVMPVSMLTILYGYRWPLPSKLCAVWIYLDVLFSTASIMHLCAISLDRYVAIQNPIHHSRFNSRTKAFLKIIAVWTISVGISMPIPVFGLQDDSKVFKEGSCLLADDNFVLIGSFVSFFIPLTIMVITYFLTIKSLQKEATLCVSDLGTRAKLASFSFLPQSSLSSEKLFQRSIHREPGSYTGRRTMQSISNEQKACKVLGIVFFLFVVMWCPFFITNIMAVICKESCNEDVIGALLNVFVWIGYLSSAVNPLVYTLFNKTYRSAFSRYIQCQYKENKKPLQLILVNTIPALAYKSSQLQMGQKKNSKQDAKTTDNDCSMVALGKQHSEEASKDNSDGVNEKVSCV
How it was run: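 Antagonist-mode intracellular calcium assay: DOI (4 nM) added after 5 min compound pre-incubation at room temperature to dye-loaded HTR2A-CHO cells. Fluorescence followed for 3 min, sampled every second.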

[11] = target: 5-hydroxytryptamine receptor 2A (Homo sapiens) (UniProt P28223); test: 5-hydroxytryptamine receptor 2A (HTR2A) small molecule agonists, cell-based qHTS assay (AID 1963587); note: nearly all actives have a fitted effect of over 30% in size
How it was run: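 Kinetic calcium-flux fluorescence (2 min, 1 sec intervals) after compound addition in agonist mode. HTR2A-CHO cells were cultured 18 h, then dye-loaded 1 h at 37 C.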

[12] = target: Muscarinic acetylcholine receptor M1 (Homo sapiens) (UniProt P11229); test: Cholinergic receptor muscarinic 1 (CHRM1) small molecule antagonists, cell-based qHTS assay (AID 1963588); note: nearly all actives have a fitted effect of over 40% in size
Chain of Muscarinic acetylcholine receptor M1 (Homo sapiens) (P11229 whole entry, looked up): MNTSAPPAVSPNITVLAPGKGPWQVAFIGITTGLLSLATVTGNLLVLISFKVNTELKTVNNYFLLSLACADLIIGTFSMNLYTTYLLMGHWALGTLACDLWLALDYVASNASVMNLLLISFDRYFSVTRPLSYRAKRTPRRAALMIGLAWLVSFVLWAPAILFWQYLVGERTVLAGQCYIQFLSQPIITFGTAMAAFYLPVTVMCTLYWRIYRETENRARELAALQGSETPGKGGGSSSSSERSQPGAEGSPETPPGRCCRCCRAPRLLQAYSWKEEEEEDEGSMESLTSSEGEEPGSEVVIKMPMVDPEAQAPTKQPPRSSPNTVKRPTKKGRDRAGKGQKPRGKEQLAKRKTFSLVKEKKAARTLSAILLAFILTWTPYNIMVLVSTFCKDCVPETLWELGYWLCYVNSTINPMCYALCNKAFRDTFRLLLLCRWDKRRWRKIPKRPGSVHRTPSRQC
How it was run: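 CHRM1-CHO calcium-flux assay, antagonist mode. Cells were seeded 18 h, dye-loaded 1 h at 37 C and given compound for 5 min at RT, then acetylcholine was added at 50nM. FDSS fluorescence was read 3 min; 15 concentrations, three runs.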

[13] = target: Muscarinic acetylcholine receptor M1 (Homo sapiens) (UniProt P11229); test: Cholinergic receptor muscarinic 1 (CHRM1) small molecule agonists, cell-based qHTS assay (AID 1963589); note: nearly all actives have a fitted effect of over 35% in size
How it was run: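 Stable CHRM1-CHO cells (human receptor) were incubated 18 h, dye-loaded for 1 h at 37 C and exposed to test compounds for agonist activity, with calcium-dependent fluorescence followed kinetically.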

[14] = cAMP Responsive Elements (CRE) small molecule agonists, cell-based qHTS assay (AID 1963590); note: potency is the fitted concentration of half-maximal effect
How it was run: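 FRET-based beta-lactamase readout (LiveBLAzer B/G, 2 h RT) quantified CRE activation in HEK 293T CRE-bla cells after 3 h treatment with DMSO-dissolved compounds.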

[15] = target: Beta-2 adrenergic receptor (Homo sapiens) (UniProt P07550); test: Adrenergic beta2 receptor (ADRB2) small molecule antagonists, cell-based qHTS assay (AID 1963592); note: series mostly up to about 92 µM; nearly all actives have a fitted effect of over 50% in size
Chain of Beta-2 adrenergic receptor (Homo sapiens) (P07550 whole entry, looked up): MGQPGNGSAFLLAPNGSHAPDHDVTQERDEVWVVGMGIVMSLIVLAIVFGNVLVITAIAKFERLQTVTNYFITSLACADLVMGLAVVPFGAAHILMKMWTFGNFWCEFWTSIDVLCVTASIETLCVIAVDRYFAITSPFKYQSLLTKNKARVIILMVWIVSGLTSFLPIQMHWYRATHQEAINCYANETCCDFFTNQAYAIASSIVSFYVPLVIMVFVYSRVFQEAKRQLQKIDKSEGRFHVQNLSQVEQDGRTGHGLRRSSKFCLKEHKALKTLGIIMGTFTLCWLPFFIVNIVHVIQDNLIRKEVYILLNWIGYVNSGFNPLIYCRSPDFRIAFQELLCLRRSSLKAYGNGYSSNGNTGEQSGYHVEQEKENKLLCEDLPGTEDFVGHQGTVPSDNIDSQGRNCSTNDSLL
How it was run: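 Cells (CHO, stable ADRB2 overexpression) incubated 18-20hr at 37C; compounds added from DMSO; agonist mix (1nM isoproterenol, 100uM IBMX, 25uM Ro-20-1724) added; 0.5hr RT; d2-cAMP and anti-cAMP-cryptate added; 1hr RT; 665/615 nm read.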

[16] = target: Beta-2 adrenergic receptor (Homo sapiens) (UniProt P07550); test: Adrenergic beta2 receptor (ADRB2) small molecule agonists, cell-based qHTS assay (AID 1963593);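 note: CHO cells stably overexpressing human ADRB2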
How it was run: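 CHO cells stably over-expressing ADRB2 were plated overnight at 37C, then dosed with compounds plus a stimulation mix containing 100uM IBMX and 25uM Ro-20-1724 for 0.5hr at room temperature. cAMP was measured by HTRF competition, 1hr.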

[17] = target: D(2) dopamine receptor (Homo sapiens) (UniProt P14416); test: Dopamine D2 receptor (DRD2) small molecule agonists, cell-based qHTS assay (AID 1963594); note: nearly all actives have a fitted effect of over 35% in size
Chain of D(2) dopamine receptor (Homo sapiens) (P14416 whole entry, looked up): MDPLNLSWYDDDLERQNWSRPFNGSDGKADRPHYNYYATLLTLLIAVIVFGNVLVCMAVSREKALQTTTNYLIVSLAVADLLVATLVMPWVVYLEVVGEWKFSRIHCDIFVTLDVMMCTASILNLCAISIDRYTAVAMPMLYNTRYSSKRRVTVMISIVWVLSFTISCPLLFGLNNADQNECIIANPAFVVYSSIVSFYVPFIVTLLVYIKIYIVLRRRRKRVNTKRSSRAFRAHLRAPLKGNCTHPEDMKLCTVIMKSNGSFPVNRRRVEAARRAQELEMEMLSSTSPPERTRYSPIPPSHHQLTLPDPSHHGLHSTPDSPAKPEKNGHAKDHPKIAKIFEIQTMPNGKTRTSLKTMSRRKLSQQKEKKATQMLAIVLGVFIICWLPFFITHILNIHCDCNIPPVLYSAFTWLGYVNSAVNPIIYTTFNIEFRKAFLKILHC
How it was run: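 cAMP accumulation in DRD2-HEK293 cells measured by HTRF after 1 h detection; compounds added 10 min before NKH477 (200nM […]) forskolin-analogue stimulation, 30 min at room temperature, with Ro20-1724 present at 0.1 mM final.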

[18] = target: D(2) dopamine receptor (Homo sapiens) (UniProt P14416); test: Dopamine D2 receptor (DRD2) small molecule antagonists, cell-based qHTS assay (AID 1963595; active = well fitted inhibition curve with a large enough effect in the signal ratio in the repeat runs, with a control signal flat; the % refers to the signal ratio; note: potency is the fitted concentration of half-maximal effect)
How it was run: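 HEK293 cells stably expressing DRD2 were preincubated with 0.1 mM Ro20-1724, then with compound for 10 min at room temperature. Cells were stimulated with 200 nM NKH477 plus 12 nM quinpirole for 30 min, and cAMP was read by HTRF.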

[19] = cAMP Responsive Elements (CRE) small molecule antagonists, cell-based qHTS assay (AID 1963591; active = well fitted inhibition curve with a large enough effect in the signal ratio in the repeat runs, not every such curve was filed as active; the % refers to the signal ratio)
How it was run: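 qHTS in CRE-bla HEK 293T cells: compound in DMSO, then 0.25 uM NKH477 (final), 3 h at 37 °C/5% CO2; beta-lactamase FRET read-out after 2 h substrate incubation.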

Compound	Potency [1]	Potency [2]	Potency [3]	Potency [4]	Potency [5]	Potency [6]	Potency [7]	Potency [8]	Potency [9]	Potency [10]	Potency [11]	Potency [12]	Potency [13]	Potency [14]	Potency [15]	Potency [16]	Potency [17]	Potency [18]	Potency [19]
C[C@@H](c1ncncc1F)C(O)(Cn1cncn1)c1ccc(F)cc1F (stereo not given in full)	inactive	inactive	inactive	inactive	inactive	inactive	inactive	inactive	inactive	inactive	inactive	inactive	inactive	inactive	inactive	inactive	inactive	inactive	
CC(C)COC(=O)/C=C/c1ccccc1	inactive	inactive	inactive	inactive	inactive	inactive	inactive	inactive	inactive	inactive		inactive	inactive	inactive	inactive		inactive	inactive	
NS(=O)(=O)c1cc2c(cc1Cl)NC(CSCc1ccccc1)=NS2(=O)=O	inactive	inactive	inactive	inactive	inactive	inactive	inactive	inactive	inactive		inactive	inactive	inactive	inactive	inactive		inactive	inactive	
COc1cc(C)nc(-n2nc(C)cc2OC)n1	inactive	inactive	inactive	inactive	inactive	inactive	inactive	inactive	inactive	inactive	inactive		inactive	inactive	inactive			inactive	
CCCCNc1cc(C(=O)O)cc(S(N)(=O)=O)c1Oc1ccccc1	inactive	inactive	inactive	inactive	inactive	inactive	inactive	inactive			inactive		inactive	inactive	inactive		inactive	inactive	inactive
CCc1ccc(C(c2ccc(CC)cc2)C(Cl)Cl)cc1	inactive	inactive	inactive	inactive	inactive	inactive	inactive	inactive	inactive	inactive		inactive	inactive	inactive	inactive	inactive	inactive	inactive	inactive
COc1cc2c(cc1OC)-c1cc(=Nc3c(C)cc(C)cc3C)n(C)c(=O)n1CC2	inactive	inactive	inactive	inactive	inactive		inactive	inactive	inactive	inactive	inactive			4.22 µM (active)				15 µM (active)	
